Experimental data published in PubChem BioAssay (Tox21).
“And” between values parts separate entries of the source, which are not always exact repeats. Equal entries are not always repeated. Inconclusive results are not listed. Where a structure was tested more than once in an assay, its records may differ in their call. The source made the active and inactive calls. Calls come from the whole dose curve; as a rule, active = well fitted inhibition curve with a large enough effect in the repeat runs; inconclusive = weak or mixed curves; inactive = no such curve, though single readings can be large or run the other way.

These compounds were tested against Cytochrome P450 2C9 (Homo sapiens) (UniProt P11712) (assay: Cytochrome P450 Family 2 Subfamily C Member 9 (CYP2C9) small molecule antagonists: luciferase reporter qHTS assay (AID 1671198; note: nearly all actives have a fitted effect of over 50% in size)). Conditions: P450-Glo CYP2C9 enzyme assay, luciferin luminescence; series mostly up to 115 µM.
Cytochrome P450 2C9 (Homo sapiens), sequence (P11712 whole entry, looked up): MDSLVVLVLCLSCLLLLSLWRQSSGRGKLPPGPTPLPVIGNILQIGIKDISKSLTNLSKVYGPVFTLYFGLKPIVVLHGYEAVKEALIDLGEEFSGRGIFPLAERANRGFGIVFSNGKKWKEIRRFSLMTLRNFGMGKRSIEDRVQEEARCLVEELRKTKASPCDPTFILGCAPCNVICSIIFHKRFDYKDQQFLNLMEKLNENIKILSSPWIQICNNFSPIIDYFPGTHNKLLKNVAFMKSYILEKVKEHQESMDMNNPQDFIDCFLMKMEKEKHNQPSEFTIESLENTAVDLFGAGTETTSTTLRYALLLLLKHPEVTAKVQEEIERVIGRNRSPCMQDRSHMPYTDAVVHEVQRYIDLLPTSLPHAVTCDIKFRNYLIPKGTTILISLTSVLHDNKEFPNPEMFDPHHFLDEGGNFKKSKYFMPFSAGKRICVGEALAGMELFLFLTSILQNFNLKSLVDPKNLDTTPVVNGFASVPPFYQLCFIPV
In short: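 Enzyme-substrate mix preincubated with compound 10 min at room temperature; reaction started with NADPH regeneration solution, 1 h 37C. Luminescent luciferin product read after 20 min detection reagent.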
Potency is the fitted concentration of half-maximal effect.

Row | SMILES | Potency
1 | Oc1c(Cl)cc(Cl)c(Cl)c1Cl | 39.1 µM (active) and 28.3 µM (active)
2 | c1ccc2[nH]cnc2c1 | inactive
3 | CCCCCCC(C)(C)S | 32 µM (active) and inactive
4 | CC1(C)O[C@@H]2C[C@H]3[C@@H]4C[C@H](F)C5=CC(=O)CC[C@]5(C)[C@H]4[C@@H](O)C[C@]3(C)[C@]2(C(=O)CO)O1 | inactive
5 | CC1=C(CC(=O)O)c2cc(F)ccc2/C1=C\c1ccc(S(C)=O)cc1 (stereo unspecified) | 50.2 µM (active) and inactive
6 | Cc1ccc(N)c(S(=O)(=O)O)c1 | 45.4 µM (active)
7 | CC[Si](OC(C)=O)(OC(C)=O)OC(C)=O | 71 µM (active) and inactive
8 | CCc1ccc(O)cc1 | inactive
9 | O=c1c(-c2ccc(O)cc2)coc2cc(O)ccc12 | 280 nM (active) and 159 nM (active)
10 | C=C(C)C(=O)OCCCCCC | inactive
11 | CCCCC(CC)C(=O)OCCOCCOCCOC(=O)C(CC)CCCC (stereo unspecified) | 25.5 µM (active) and 7.96 µM (active)
12 | O=C(c1cc(O)c(O)c(O)c1)c1ccc(O)c(O)c1O | 3.16 µM (active) and 50.2 µM (active) and inactive
13 | CCCCCCCCCCCCOCC1CO1 (stereo unspecified) | inactive
14 | Cc1cc(O)c2c(c1)C(=O)c1cc(O)cc(O)c1C2=O | 12.3 µM (active) and 11.2 µM (active)
15 | CCOC(=O)/C=C\C(=O)OCC | inactive
16 | CC(C)(C)C1CCC(O)CC1 (stereo unspecified) | inactive
